target: NAD(+) hydrolase SARM1 (Homo sapiens) (UniProt Q6SZW1); experiment: blocking NAD cleavage by SARM1 SAM-TIR – cell lysate, NAD-Glo luminescence (AID 1508614); details: SAM-TIR HEK293T lysate NADase, at 1 µM, stronger effect = higher value;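 also: higher remaining NAD means stronger inhibition of SARM1 NADase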
Sequence (Q6SZW1 whole entry, looked up): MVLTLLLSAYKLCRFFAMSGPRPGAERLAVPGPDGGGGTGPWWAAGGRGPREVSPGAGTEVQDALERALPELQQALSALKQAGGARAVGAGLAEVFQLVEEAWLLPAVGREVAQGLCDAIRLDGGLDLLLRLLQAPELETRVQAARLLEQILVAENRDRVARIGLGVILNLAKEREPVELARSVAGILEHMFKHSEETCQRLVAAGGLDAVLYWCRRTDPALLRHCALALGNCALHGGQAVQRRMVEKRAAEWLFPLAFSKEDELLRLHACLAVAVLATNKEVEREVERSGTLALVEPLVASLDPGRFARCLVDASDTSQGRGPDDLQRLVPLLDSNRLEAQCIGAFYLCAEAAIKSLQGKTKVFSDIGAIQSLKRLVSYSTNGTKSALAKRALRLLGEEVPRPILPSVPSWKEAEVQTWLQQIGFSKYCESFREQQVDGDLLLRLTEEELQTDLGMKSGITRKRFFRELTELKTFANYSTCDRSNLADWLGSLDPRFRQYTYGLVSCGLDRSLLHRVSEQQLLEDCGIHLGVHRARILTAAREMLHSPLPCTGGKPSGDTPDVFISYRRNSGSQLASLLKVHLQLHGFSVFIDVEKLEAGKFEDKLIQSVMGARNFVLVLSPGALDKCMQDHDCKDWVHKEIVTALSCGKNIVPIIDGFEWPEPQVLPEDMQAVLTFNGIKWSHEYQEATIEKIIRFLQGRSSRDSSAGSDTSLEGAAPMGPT

Remaining NAD, inactive:
CC(=O)OCC(=O)[C@@]1(O)CC[C@H]2[C@@H]3CCC4=CC(=O)C=C[C@]4(C)[C@@]3(Cl)[C@@H](Cl)C[C@@]21C 10 nM
CCCCCCCCCC(=O)N[C@H]1[C@H](Oc2c3cc4cc2Oc2ccc(cc2Cl)[C@@H](O[C@@H]2O[C@H](CO)[C@@H](O)[C@H](O)[C@H]2NC(C)=O)[C@@H]2NC(=O)[C@H](NC(=O)[C@@H]4NC(=O)[C@H]4NC(=O)[C@@H](Cc5ccc(c(Cl)c5)O3)NC(=O)[C@@H](N)c3ccc(O)c(c3)Oc3cc(O)cc4c3)c3ccc(O)c(c3)-c3c(OC4O[C@H](CO)[C@@H](O)[C@H](O)[C@@H]4O)cc(O)cc3[C@@H](C(=O)O)NC2=O)O[C@H](CO)[C@@H](O)[C@@H]1O (stereo partly specified) 10 nM
CC(=O)OCC(=O)[C@@]1(O)[C@@H](C)C[C@H]2[C@@H]3CCC4=CC(=O)C=C[C@]4(C)[C@@]3(F)[C@@H](O)C[C@@]21C 10 nM
C/C=C(\C)C(=O)OC1[C@H](OC(C)=O)C2(CO)C(CC1(C)C)C1=CCC3C4(C)CCC(O[C@@H]5O[C@H](C(=O)O)[C@@H](O[C@@H]6O[C@H](CO)[C@@H](O)[C@H](O)[C@H]6O)[C@H](O)[C@H]5O[C@H]5O[C@H](CO)[C@@H](O)[C@H](O)[C@H]5O)[C@](C)(CO)C4CCC3(C)[C@]1(C)C[C@H]2O (stereo partly specified) 10 nM
CC(=O)O[C@@H]1C[C@@H]2CC[C@@]1(C)C2(C)C 10 nM
NC(=O)[C@@H]1CCCN1C(=O)[C@H](Cc1cnc[nH]1)NC(=O)[C@@H]1CCC(=O)N1 10 nM

Reference: PubChem BioAssay
